Bioassay records from PubChem BioAssay.
A selection: hits, their analogues and other compounds. The true share with any hit is near 7.5%.
Vaccinia mCherry: inhibitors of vaccinia virus infection (mCherry reporter signal). Vaccinia virus mCherry reporter infection, fluorescence. Potency, µM (top dose mostly 36.5 µM), for inactives: top-dose activity change, negative = inhibition, most hits filed as inhibitors. actives 0.63% (n = 310,000). AID 720579; calls by dose curve; tested in A549 cells; further: potency means the concentration at half of the fitted maximal effect; nearly all actives have a fitted effect of over 35% in size
HCMV antiviral: human cytomegalovirus inhibition. activity change, negative = inhibition, % at 57.5 µM. actives 4.5% (n = 410,000). HFF cells, HCMV-luciferase reporter, 72 h; stronger effect = lower value; in the data active means activity change below about -60%; inconclusive means no clear call, values can overlap the other calls; inactive means above about -39%
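Steps: HFFs plated, 16 h 37C; compounds added; HCMV-luciferase added to MOI 1 PFU/cell; 72 h 37C; OneGlo reagent, 5 min room temperature; luminescence read, normalized to controls.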
HCV inhibitor: inhibitors of hepatitis C virus infection | Huh7.5.1 HCVcc-Cre infection, luciferase reporter, 44 h | Potency, µM (series often up to 41.8 µM), for inactives: at the top dose activity change, negative = inhibition, usual class: inhibitors | actives 3.4% (n = 340,000) | AID 651820; further: potency means the concentration at half of the fitted maximal effect
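Infectious HCVcc-Cre (~0.5 moi) was added to cells just after compound, with cells seeded 4 h earlier at 1,000 per well. Luciferase activity after 44 h culture reported infection; substrate was incubated 15 min at room temperature before reading.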
VACV Venus inh: vaccinia inhibition (Venus reporter); Vaccinia virus Venus reporter expression, fluorescence; Potency, µM (highest dose often 36.5 µM), inactives show at the highest dose activity change, negative = inhibition, usual class: inhibitors; actives 0.46% (n = 330,000); calls by dose curve; tested in A549 cells; further: potency means the concentration at half of the fitted maximal effect; nearly all actives have a fitted effect of over 30% in size
FMDV antiviral: blocks foot and mouth disease virus; FMDV antiviral cell-based qHTS; Potency, µM (series often up to 57.9 µM), for inactives: top-dose activity change, negative = inhibition, most hits filed as inhibitors; actives 1.2% (n = 410,000); calls by dose curve; tested in HEK293T cells; further: read-out not given here; potency means the concentration at half of the fitted maximal effect; nearly all actives have a fitted effect of over 45% in size
FBPA Giardia inh: blocks Giardia fructose-bisphosphate aldolase activity; AID 2451; A8B2U2; Potency, µM (series often up to 59.6 µM), for inactives: top-dose activity, negative = inhibition, hits mostly inhibitors; purified Giardia FBPA; actives 0.71% (n = 290,000); further: potency means the concentration at half of the fitted maximal effect; nearly all actives have a fitted effect of over 55% in size
Target sequence (A8B2U2 whole entry, looked up): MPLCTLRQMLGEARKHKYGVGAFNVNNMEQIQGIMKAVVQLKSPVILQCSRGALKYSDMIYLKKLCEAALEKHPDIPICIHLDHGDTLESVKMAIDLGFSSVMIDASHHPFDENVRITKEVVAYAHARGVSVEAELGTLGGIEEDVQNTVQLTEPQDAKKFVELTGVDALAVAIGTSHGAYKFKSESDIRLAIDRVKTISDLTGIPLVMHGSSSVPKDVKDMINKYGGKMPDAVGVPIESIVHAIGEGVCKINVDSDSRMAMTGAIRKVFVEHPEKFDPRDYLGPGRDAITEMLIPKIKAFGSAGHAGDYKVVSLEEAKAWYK
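40 nM FBPA preincubated 10 min at RT with compound (up to 57.5 uM final), then substrate plus GAPDH/TPI/NAD/arsenate coupling and diaphorase/resazurin added. Fluorescence read after 20 min at RT, 525/598 nm.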
Active calls of the source: *; i = inactive; ? = inconclusive; nt = no result given; + = active, no number; [ ] = remark or other dose. Unless noted, the call rests on the fitted dose curve; in most records, active means well fitted curve in the direction sought with a large enough effect; inconclusive means small, poorly fitted or top-dose-only effect, or another doubt; inactive means no such curve, though single readings can be large; an effect the other way counts as inactive or inconclusive. On the % scale 0 is the no-effect control and ±100 the full control effect.

SMILES | Vaccinia mCherry | HCMV antiviral | HCV inhibitor | VACV Venus inh | FMDV antiviral | FBPA Giardia inh
CCN(Cc1ccncc1)Cc1ccc2c(c1)CN(C(=O)c1ccccc1-n1cccn1)CCO2 | -6.1% | nt | nt | -0.3% | -10.1% | nt
CCOC(=O)c1cccn1C1C(=O)N(Cc2ccc(C(C)C)cc2)c2c(F)cccc21 (stereo not drawn) | nt | -34.7 | nt | nt | nt | nt
COc1ccccc1CNCCSc1nnnn1C | 4.2% | -2.9 | nt | -11.9% | 2.3% | nt
O=C(CC(Nc1ccccc1)C(=O)O)c1ccccc1 (stereo not drawn) | -11.9% | 44.4 | 1.6% | -8.7% | 19.0% | -11.6%
CCN1C(=O)/C(=C/c2ccc(N(CC)CC)cc2OC)C(=O)NC1=S | nt | -39.2 | -6.4% | nt | 35.5µM* | -7.3%
Cc1cc(Nc2cccc(Br)c2)c2ccccc2n1 | ? | -71.5* | 7.08µM* | ? | ? | nt
Cc1sc2ncn(CC(=O)NCCCN3CC(C)CC(C)C3)c(=O)c2c1S(=O)(=O)N1CC(C)CC(C)C1 (stereo not drawn) | -3.5% | -13.2 | ? | -7.6% | -11.7% | 5.1%
C=CCNC(=S)Nc1cccc2ccccc12 | -3.6% | -3.9 | 1.6% | -19.5% | nt | 15.8µM*
O=C(Cc1ccc(OCCCc2ccccc2)cc1)NO | -3.8% | nt | nt | -3.5% | nt | nt
COc1ccc(CCn2c(C)cc(C(=O)CN3C(=O)C(=O)N(C4CCCC4)C3=O)c2C)cc1OC | -12.6% | -28.0 | 10µM* | -7.1% | -7.6% | nt
COCCCNC(=S)N1CCN(c2nc(-c3ccc(F)cc3)cs2)CC1 | nt | -84.9* | 10µM* | nt | ? | -3.4%
CCOC(=O)c1cn(-c2ccccc2)nc1-c1cccnc1 | -0.6% | 41.2 | 10µM* | -13.6% | -10.0% | -0.9%
COc1ccc(NC(=O)CSc2nc3ccccc3nc2N2CCCCC2)cc1 | -12.7% | -17.3 | -23.7% | -3.7% | -26.8% | 14.9%
Nc1cc2c(cc1C(=O)c1cccc(Br)c1)OCCO2 | -17.4% | 5.2 | -13.2% | -10.8% | -13.7% | -12.4%
CCOc1ccc(S(=O)(=O)NCc2ccncc2)cc1NC(=O)c1ccccc1 | -9.3% | -87.5* | 1.78µM* | -20.4% | -10.8% | nt
ON=C1c2ccccc2-c2cc(Br)ccc21 | -28.7% | -64.2* | ? | -27.1% | 0.0% | nt
Nn1c(SCc2ccc(Br)cc2)nnc1-c1ccncc1 | nt | -63.0* | -3.0% | nt | -7.1% | 1.1%
Cc1ccc(S(=O)(=O)OCCc2ccccc2)cc1 | nt | nt | nt | nt | nt | 1.4%
COc1ccc(OCCNC2CCCC2)cc1 | i | 51.9 | -4.3% | -3.9% | -4.2% | -13.1%
Brc1ccc(CSc2ccc3nnc(-c4cccnc4)n3n2)cc1 | -15.5% | 29.1 | ? | -18.8% | 31.6µM* | 11.1%
COc1ccc(NC(=O)c2cc(S(=O)(=O)N3CCCC3)oc2C)cc1 | nt | -64.9* | -14.3% | nt | 7.7% | 0.9%
COc1ccc(-c2c[n+]3c(n2-c2ccccc2)CCCCC3)cc1 | nt | -96.0* | 3.6% | nt | ? | 2.1%
CCN1CCC(N(Cc2ccc3c(c2)OCO3)C(=O)Nc2cc(Cl)ccc2C(=O)OC)CC1 | -21.4% | -79.8* | nt | ? | -24.2% | nt
CCC(C)C1NC(=O)C(NC(=O)C(CC(C)C)N(C)C(=O)C2CCCN2C(=O)C(C)O)C(C)OC(=O)C(Cc2ccc(OC)cc2)N(C)C(=O)C2CCCN2C(=O)C(CC(C)C)NC(=O)[C@H](C)C(=O)[C@H](C(C)C)OC(=O)CC1O (stereo partly drawn) | ? | -97.3* | ? | ? | ? | nt
CCOC(=O)C1CCCN(C(=S)NC(=O)/C=C/c2ccc(F)cc2)C1 (stereo not drawn) | nt | -82.3* | -15.1% | nt | 34.1% | ?
Cc1cccc(NC(NC(=O)c2ccccc2[N+](=O)[O-])C(Cl)(Cl)Cl)c1 (stereo not drawn) | i | -8.2 | -17.0% | -6.1% | -24.9% | -3.6%
N#CCN1C(=O)C2CCCN2c2ccc(S(=O)(=O)N3CCOCC3)cc21 (stereo not drawn) | -6.9% | -16.3 | 10.0% | 4.1% | -2.1% | -1.9%
Cc1cc(C)c(S(=O)(=O)/N=C2\C=C(NS(=O)(=O)c3ccccc3)C(=O)c3ccccc32)c(C)c1 | ? | 55.5 | 8.8% | 1.9% | 48.7% | ?
COC(=O)c1cccc(C23CC4(C2)[C@H](CN(C)[C@@H]4c2ccccc2)C3c2ccc(Cl)nc2)c1 (stereo partly drawn) | nt | nt | nt | nt | nt | 0.0%
